The source of these data is PMC7862700, “An all-to-all approach to the identification of sequence-specific readers for epigenetic DNA modifications on cytosine”.

Test in all cases: DAPPL (digital affinity profiling via proximity ligation, sequencing); 10 mM Tris-HCl pH 7.5, 50 mM NaCl, 1 mM DTT, 4% glycerol, room temperature, 30 min; GST-TFs on glutathione beads, 16-mer random dsDNA library, 0.1% formaldehyde crosslink after washing; high values mean tight binding
Common to all, as to conditions: protein: recombinant; tags: N-terminal GST; dsDNA, one strand shown

One assay deals with T1, FLI1 (Homo sapiens, UniProt Q01543 1-452).
T1 sequence: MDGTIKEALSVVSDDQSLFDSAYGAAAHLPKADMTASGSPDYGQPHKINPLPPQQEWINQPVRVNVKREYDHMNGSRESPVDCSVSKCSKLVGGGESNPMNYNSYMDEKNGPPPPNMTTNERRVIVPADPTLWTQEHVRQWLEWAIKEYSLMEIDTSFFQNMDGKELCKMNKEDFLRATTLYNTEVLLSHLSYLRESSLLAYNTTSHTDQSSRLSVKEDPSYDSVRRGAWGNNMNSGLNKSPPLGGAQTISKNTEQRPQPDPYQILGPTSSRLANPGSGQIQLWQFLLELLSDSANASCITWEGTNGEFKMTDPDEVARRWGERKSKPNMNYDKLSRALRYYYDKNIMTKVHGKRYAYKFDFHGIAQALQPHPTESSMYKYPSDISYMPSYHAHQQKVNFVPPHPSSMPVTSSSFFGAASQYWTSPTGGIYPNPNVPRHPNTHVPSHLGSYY
A digest of the protocol:
(§1)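 Beads coated with glutathione captured GST-fused human transcription factors that had been expressed in yeast, and the factors were then given DNA barcodes and pooled with a tag-only sample. The pools were incubated with 200 nmole of a random double-stranded 16-mer DNA library in Tris/NaCl/DTT/glycerol buffer for 30 min at room temperature, washed, crosslinked with 0.1% formaldehyde and proximity-ligated with BsaI/T4 ligase at 37 °C for 1 h. PCR amplification and Illumina NextSeq500 sequencing came last. Binding signal is each hexamer's read frequency for a factor divided by its frequency for the tag-only sample.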

The target of another assay is T2, ELK1 (Homo sapiens, UniProt P19419 1-428).
T2 sequence: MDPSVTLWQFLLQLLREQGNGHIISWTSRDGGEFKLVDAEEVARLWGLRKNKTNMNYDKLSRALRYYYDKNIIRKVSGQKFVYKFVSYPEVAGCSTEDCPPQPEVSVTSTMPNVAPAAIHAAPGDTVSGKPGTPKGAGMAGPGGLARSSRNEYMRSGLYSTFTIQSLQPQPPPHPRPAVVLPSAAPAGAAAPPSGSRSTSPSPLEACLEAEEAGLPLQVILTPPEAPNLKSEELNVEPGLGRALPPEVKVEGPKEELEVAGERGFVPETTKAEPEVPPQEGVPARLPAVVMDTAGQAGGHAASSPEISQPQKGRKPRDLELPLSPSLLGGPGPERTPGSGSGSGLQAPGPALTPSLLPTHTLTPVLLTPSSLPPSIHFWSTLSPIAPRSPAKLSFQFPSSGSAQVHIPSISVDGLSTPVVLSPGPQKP
In a few lines:
as §1

The next assay has as its target T3, GABPA (Homo sapiens, UniProt Q06546 1-454).
T3 sequence: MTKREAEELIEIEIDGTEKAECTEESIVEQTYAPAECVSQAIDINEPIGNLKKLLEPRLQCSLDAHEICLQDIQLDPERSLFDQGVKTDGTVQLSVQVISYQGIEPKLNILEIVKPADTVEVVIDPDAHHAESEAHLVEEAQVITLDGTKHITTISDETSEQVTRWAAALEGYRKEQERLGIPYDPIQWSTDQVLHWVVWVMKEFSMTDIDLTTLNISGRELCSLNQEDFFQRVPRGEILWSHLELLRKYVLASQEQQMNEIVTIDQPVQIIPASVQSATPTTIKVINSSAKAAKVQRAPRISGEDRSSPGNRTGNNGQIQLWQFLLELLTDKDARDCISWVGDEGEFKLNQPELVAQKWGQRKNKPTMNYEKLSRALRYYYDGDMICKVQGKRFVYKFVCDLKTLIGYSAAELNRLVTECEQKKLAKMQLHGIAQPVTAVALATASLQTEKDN
In a few lines:
as §1

Another assay concerns the target T4, ERG (Homo sapiens, UniProt P11308 1-479).
T4 sequence: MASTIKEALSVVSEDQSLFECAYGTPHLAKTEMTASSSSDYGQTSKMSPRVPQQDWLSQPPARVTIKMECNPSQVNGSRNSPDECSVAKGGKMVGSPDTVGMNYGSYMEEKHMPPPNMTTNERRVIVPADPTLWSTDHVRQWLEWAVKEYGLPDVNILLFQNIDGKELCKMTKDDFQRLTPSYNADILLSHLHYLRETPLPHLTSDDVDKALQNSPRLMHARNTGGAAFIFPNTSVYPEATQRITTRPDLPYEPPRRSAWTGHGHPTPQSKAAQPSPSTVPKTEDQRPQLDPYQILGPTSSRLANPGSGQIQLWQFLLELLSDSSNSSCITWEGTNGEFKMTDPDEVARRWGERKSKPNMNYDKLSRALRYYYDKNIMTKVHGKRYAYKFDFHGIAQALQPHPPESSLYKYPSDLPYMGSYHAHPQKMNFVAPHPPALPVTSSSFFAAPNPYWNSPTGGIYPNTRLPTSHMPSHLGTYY
In a few lines:
as §1

The target of a further assay is ELF1 (Homo sapiens, UniProt P32519 1-619). In a few lines: as §1
Sequence of ELF1 (P32519 whole entry): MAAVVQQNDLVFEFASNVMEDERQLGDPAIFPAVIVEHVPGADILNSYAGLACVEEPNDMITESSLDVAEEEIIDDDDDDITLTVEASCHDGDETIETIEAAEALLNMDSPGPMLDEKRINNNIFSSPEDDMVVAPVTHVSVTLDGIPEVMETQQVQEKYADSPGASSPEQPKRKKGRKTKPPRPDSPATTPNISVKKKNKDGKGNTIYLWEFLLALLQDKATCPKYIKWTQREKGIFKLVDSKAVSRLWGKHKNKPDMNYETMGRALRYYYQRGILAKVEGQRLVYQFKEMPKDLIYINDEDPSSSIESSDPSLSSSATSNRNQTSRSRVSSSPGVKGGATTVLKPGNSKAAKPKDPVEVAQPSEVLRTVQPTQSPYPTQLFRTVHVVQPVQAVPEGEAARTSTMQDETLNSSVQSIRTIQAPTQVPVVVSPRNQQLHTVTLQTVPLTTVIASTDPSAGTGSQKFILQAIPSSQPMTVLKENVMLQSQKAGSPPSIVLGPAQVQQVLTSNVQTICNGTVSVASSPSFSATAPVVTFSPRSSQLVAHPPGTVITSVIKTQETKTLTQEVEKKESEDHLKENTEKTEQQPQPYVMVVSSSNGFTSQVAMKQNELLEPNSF
For a further assay, the target named is T5, EHF (Homo sapiens, UniProt Q9NZC4 1-300).
T5 sequence: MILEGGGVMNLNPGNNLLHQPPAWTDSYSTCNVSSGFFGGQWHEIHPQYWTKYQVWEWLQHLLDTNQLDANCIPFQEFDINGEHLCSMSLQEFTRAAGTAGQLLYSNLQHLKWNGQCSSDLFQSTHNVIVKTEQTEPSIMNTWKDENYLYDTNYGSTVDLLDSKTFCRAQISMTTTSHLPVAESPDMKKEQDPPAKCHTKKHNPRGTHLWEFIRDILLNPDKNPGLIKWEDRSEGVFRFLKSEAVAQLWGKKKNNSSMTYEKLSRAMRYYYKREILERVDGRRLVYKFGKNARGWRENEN
A digest of the protocol: as §1

The next assay addresses SPI1 (Homo sapiens, UniProt P17947 1-270). In a few lines:
as §1

The target of a further assay is SPIB (Homo sapiens, UniProt Q01892 1-262). A digest of the protocol:
as §1

In the next assay the target is T6, ELK3 (Homo sapiens, UniProt P41970 1-407).
T6 sequence: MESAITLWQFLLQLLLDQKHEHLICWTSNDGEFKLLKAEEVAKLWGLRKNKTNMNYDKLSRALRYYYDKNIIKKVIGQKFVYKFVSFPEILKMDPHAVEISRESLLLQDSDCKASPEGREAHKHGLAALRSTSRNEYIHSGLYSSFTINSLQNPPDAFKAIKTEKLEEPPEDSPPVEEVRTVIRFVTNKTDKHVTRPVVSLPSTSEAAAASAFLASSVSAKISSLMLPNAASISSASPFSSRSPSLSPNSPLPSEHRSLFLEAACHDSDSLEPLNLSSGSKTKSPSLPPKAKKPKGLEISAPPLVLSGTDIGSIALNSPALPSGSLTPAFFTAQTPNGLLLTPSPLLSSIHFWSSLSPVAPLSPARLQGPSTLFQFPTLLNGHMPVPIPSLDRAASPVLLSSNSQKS
In a few lines:
as §1

In the next assay the target is T7, FEV (Homo sapiens, UniProt Q99581 1-238).
T7 sequence: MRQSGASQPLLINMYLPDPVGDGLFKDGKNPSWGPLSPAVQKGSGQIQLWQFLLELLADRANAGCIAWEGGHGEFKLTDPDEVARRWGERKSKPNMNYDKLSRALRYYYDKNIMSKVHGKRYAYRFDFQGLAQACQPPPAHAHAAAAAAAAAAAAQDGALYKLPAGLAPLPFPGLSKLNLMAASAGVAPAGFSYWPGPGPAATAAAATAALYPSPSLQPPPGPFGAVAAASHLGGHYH
In a few lines: as §1

The next assay deals with ETV5 (Homo sapiens, UniProt P41161 1-510). In a few lines: as §1
Sequence of ETV5 (P41161 whole entry): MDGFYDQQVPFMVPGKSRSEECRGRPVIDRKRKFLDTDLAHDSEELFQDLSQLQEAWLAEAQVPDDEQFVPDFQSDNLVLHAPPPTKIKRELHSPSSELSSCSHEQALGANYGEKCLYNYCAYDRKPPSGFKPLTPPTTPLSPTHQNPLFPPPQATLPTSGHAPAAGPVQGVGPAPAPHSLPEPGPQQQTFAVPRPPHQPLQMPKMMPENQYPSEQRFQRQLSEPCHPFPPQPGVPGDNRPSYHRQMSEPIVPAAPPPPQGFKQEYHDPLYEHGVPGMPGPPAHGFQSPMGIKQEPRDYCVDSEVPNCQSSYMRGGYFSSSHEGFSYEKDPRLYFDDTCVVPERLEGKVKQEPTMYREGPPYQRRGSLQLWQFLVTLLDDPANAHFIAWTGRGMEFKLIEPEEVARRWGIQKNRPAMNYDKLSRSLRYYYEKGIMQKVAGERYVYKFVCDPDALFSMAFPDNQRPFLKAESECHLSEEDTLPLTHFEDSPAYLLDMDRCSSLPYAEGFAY
The target of the next assay is ELF4 (Homo sapiens, UniProt Q99607 1-663). In a few lines: as §1
Sequence of ELF4 (Q99607 whole entry): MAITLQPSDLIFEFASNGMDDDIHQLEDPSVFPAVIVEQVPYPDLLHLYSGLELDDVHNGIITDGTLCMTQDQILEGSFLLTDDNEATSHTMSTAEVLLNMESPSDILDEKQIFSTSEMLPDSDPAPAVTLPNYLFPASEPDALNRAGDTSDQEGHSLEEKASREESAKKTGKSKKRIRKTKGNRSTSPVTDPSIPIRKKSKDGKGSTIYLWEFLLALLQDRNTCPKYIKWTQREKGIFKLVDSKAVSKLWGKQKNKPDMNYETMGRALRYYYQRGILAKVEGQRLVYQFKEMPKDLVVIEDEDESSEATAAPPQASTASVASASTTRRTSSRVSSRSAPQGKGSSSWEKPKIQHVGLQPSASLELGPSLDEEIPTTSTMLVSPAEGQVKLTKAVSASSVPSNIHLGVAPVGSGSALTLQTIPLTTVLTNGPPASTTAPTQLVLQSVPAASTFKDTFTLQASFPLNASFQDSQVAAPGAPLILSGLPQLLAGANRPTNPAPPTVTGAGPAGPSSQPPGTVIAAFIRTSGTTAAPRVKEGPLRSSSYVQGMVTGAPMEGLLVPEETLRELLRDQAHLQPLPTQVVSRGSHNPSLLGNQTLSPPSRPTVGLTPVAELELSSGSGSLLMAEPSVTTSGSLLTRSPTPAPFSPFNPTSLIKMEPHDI
In another assay the target is ETV1 (Homo sapiens, UniProt P50549 1-477). A digest of the protocol:
as §1

For a further assay, the target named is T8, ERF (Homo sapiens, UniProt P50548 1-548).
T8 sequence: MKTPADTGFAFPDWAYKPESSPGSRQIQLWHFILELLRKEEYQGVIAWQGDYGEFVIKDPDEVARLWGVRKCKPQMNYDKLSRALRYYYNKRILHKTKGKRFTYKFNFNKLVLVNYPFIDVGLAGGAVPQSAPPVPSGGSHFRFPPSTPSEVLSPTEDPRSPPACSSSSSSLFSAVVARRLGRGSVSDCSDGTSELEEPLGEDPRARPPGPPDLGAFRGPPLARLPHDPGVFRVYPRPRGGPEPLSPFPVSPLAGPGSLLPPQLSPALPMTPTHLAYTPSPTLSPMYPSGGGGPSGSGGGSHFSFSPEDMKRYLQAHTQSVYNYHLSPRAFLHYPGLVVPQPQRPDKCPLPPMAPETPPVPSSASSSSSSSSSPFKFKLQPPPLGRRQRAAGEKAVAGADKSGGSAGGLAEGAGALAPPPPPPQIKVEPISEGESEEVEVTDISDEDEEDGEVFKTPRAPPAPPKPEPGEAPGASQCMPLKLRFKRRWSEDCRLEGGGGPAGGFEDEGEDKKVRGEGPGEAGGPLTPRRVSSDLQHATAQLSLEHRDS
A digest of the protocol:
as §1

The next assay has as its target T9, ETV3L (Homo sapiens, UniProt Q6ZN32 1-361).
T9 sequence: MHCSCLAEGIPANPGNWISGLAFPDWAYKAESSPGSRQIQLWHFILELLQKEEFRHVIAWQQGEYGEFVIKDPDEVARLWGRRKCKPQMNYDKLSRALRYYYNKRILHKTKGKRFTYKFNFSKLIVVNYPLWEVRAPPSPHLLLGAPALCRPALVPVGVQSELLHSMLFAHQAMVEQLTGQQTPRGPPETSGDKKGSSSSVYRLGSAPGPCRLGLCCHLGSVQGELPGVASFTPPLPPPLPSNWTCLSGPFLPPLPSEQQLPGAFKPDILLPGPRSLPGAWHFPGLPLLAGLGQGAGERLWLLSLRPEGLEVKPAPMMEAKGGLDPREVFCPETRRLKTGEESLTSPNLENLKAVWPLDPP
In a few lines:
as §1

In a further assay the target is T10, ETS2 (Homo sapiens, UniProt P15036 1-469).
T10 sequence: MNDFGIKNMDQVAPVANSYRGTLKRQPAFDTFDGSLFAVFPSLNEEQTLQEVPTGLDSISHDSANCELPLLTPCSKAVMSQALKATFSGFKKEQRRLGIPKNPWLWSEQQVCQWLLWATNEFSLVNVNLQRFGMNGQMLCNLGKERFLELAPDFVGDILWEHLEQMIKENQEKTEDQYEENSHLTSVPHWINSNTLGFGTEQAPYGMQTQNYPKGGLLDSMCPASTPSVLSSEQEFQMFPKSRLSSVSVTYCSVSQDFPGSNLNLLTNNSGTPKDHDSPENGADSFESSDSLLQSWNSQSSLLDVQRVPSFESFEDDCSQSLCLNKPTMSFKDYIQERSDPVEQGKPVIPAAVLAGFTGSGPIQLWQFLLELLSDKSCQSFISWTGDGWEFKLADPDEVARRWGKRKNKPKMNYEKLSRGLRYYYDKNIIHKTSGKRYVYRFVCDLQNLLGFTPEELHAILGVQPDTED
A digest of the protocol: as §1

The target of a further assay is T11, ELF5 (Homo sapiens, UniProt Q9UKW6-2 1-255).
T11 sequence: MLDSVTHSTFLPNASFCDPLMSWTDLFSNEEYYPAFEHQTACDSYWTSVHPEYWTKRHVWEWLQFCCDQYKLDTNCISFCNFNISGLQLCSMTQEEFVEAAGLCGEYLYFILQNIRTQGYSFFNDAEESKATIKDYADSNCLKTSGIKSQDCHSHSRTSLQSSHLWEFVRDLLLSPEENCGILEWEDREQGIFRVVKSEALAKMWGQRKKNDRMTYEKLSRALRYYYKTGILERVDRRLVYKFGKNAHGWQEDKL
In a few lines:
as §1

In the next assay the target is T12, ETV3 (Homo sapiens, UniProt P41162-2 1-143).
T12 sequence: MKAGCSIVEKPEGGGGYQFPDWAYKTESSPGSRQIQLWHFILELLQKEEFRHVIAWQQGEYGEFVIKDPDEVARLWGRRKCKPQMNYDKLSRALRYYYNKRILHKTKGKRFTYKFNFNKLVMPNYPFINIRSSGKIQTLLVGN
A digest of the protocol: as §1

For a further assay, the target named is ETV6 (Homo sapiens, UniProt P41212 1-452). In a few lines: as §1
Sequence of ETV6 (P41212 whole entry): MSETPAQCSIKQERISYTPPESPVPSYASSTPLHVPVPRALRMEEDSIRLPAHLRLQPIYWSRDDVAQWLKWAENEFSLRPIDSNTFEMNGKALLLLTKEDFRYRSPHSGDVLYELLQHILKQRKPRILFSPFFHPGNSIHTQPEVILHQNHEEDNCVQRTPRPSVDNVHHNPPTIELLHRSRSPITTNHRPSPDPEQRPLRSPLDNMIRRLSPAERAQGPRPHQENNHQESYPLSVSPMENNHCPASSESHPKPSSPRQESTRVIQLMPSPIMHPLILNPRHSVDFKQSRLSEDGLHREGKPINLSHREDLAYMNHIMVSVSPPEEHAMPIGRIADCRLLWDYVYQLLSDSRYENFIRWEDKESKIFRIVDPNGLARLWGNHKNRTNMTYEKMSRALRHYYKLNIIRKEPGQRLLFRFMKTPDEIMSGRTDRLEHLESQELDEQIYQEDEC

Sequence of SPIB (Q01892 whole entry): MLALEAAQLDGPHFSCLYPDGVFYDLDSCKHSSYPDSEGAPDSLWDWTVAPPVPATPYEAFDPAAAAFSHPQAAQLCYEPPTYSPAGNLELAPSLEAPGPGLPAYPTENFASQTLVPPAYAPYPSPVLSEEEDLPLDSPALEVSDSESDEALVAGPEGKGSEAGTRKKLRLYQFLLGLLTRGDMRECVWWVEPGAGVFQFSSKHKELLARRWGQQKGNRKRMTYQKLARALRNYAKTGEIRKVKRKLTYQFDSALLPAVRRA
Sequence of ETV1 (P50549 whole entry): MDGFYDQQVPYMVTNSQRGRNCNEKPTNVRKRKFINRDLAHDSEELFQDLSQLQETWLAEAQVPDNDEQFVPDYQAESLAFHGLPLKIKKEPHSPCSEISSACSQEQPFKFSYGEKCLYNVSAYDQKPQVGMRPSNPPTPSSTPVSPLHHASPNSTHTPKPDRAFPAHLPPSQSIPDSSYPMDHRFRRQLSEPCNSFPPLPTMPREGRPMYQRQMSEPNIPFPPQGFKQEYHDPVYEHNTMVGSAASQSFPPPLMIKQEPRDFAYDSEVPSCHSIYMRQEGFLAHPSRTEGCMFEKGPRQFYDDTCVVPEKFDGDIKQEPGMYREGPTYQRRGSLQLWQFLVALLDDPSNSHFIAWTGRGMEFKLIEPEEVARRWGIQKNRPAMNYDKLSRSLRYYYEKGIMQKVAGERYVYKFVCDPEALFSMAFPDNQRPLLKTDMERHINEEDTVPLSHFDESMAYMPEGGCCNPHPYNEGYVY

Regarding TCATAC, the binding signal was 1.08 fold enrichment (6-mer frequency, TF over GST control) with FLI1; 1.1 fold enrichment (6-mer frequency, TF over GST control) with ELK1; 1.09 fold enrichment (6-mer frequency, TF over GST control) with GABPA; 1.14 fold enrichment (6-mer frequency, TF over GST control) in the assay with ERG; 1.15 fold enrichment (6-mer frequency, TF over GST control) with ELF1; 1.02 fold enrichment (6-mer frequency, TF over GST control) in the assay with EHF. The binding signal with SPI1 was 1.13 fold enrichment (6-mer frequency, TF over GST control); with SPIB it was 1.16 fold enrichment (6-mer frequency, TF over GST control); with ELK3, 1.17 fold enrichment (6-mer frequency, TF over GST control); in the assay with FEV, 1.07 fold enrichment (6-mer frequency, TF over GST control); in the assay with ETV5, 1.02 fold enrichment (6-mer frequency, TF over GST control); with ELF4, 1.07 fold enrichment (6-mer frequency, TF over GST control). The binding signal with ETV1 was 1.14 fold enrichment (6-mer frequency, TF over GST control); with ERF it was 1.2 fold enrichment (6-mer frequency, TF over GST control); with ETV3L, 1.13 fold enrichment (6-mer frequency, TF over GST control); in the assay with ETS2, 1.06 fold enrichment (6-mer frequency, TF over GST control); in the assay with ELF5 it was 1.09 fold enrichment (6-mer frequency, TF over GST control); with ETV3 it was 1.01 fold enrichment (6-mer frequency, TF over GST control). Further, in the assay with ETV6, the binding signal is 1.01 fold enrichment (6-mer frequency, TF over GST control).
